Unmarked numbers belong to inactive results.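 How the source made its calls: active means compounds whose fitted half-maximal concentration for lowering the signal is under 100 µM; inactive means the rest.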
Assay: fluorescence change in empty-vector K562 cells, dose response, counter-screen for ABCB6 inhibitor project, cell-based, flow cytometry, cherry pick set 1 (AID 623957)
Conditions: K562 vector-only cells, 1 h; series mostly up to 100 µM; percent response (signal): at the top concentration
In the case of `COC(=O)C(NC(=O)CCc1nnc2ccc(N3CCC(C)CC3)nn12)C(C)C` (stereo unspecified), the “percent response (signal)” value is reported as 93.3%.
In the case of `CCOC(=O)C(C)NC(=O)CCc1nnc2ccc(N3CCC(C)CC3)nn12` (stereo unspecified), the “percent response (signal)” value is reported as 105%.
For `Cc1cccc(CS(=O)(=O)c2ncc(Cl)c(C(=O)Nc3ccc(F)cc3)n2)c1`, the “percent response (signal)” value was 98.9%.
For `O=C(CN1CCCCC1)Nc1cccc(Br)c1`, the “percent response (signal)” value was 105%.
In the case of `CCN(CC)CCNC(=O)CCc1nnc2ccc(N3CCC(C)CC3)nn12`, the “percent response (signal)” value is reported as 102%.
With `O=C(Nc1ccc(F)cc1)c1nc(S(=O)(=O)Cc2ccccc2)ncc1Cl` the “percent response (signal)” value was 97.5%.
For `O=C(CCc1nnc2ccc(N3CCC4(CC3)OCCO4)nn12)N1CCCCC1`, the “percent response (signal)” value was 111%.
For `CCCNC(=O)CCc1nnc2ccc(N3CCC(C)CC3)nn12`, the “percent response (signal)” value was 97.7%.
For `CCc1ccc(CNC(=O)C2Cc3cc(S(=O)(=O)N4CCCC4)ccc3N2C(C)=O)cc1` (stereo unspecified), the “percent response (signal)” value was 103%.
For `CCN(CC)S(=O)(=O)c1cccc(-n2c(O)c(C=Nc3ccccc3C(=O)O)c3ccccc3c2=O)c1`, the “percent response (signal)” value was 106%.
For `CC1CC(C)CN(C(=O)CCc2nnc3ccc(N4CCCCC4)nn23)C1` (stereo unspecified), the “percent response (signal)” value was 93.5%.
With `CCOC(=O)C(C)NC(=O)CCc1nnc2ccc(N3CCCCC3)nn12` (stereo unspecified) the “percent response (signal)” value was 107%.
With `CCOC(=O)CNC(=O)CCc1nnc2ccc(N3CCC(C)CC3)nn12` the “percent response (signal)” value was 104%.
For `CCN1CCN(C(=O)CCc2nnc3ccc(N4CCC5(CC4)OCCO5)nn23)CC1`, the “percent response (signal)” value was 95.7%.
For `COCCNC(=O)CCc1nnc2ccc(N3CCC(C)CC3)nn12`, the “percent response (signal)” value was 98.6%.
In the case of `CC1CCN(c2ccc3nnc(CCC(=O)NC(C)C)n3n2)CC1`, the “percent response (signal)” value is reported as 107%.
In the case of `CCOC(=O)C1CCN(C(=O)CCc2nnc3ccc(N4CCN(C)CC4)nn23)CC1`, the “percent response (signal)” value is reported as 97.4%.
With `CC1CCN(c2ccc3nnc(CCC(=O)N4CCCCC4)n3n2)CC1` the “percent response (signal)” value was 108%.
With `Cc1ccc(NC(=O)c2nc(S(=O)(=O)Cc3ccccc3)ncc2Cl)cc1` the “percent response (signal)” value was 99.6%.
For `CCOCCCNC(=O)CCc1nnc2ccc(N3CCCCC3)nn12`, the “percent response (signal)” value was 92.7%.
For `Cc1cccc(NC(=O)c2nc(S(=O)(=O)Cc3ccccc3)ncc2Cl)c1`, the “percent response (signal)” value was 102%.
For `CCOC(=O)N1CCN(CC(=O)Nc2ccc(C)cc2)CC1`, the “percent response (signal)” value was 98.9%.
With `COCCCNC(=O)CCc1nnc2ccc(N3CCC(C)CC3)nn12` the “percent response (signal)” value was 97.5%.
For `COC(=O)c1ccc(NC(=O)c2nc(S(=O)(=O)Cc3cccc(C)c3)ncc2Cl)cc1`, the “percent response (signal)” value was 84.9%.
With `CC1CCN(C(=O)CCc2nnc3ccc(N4CCC5(CC4)OCCO5)nn23)CC1` the “percent response (signal)” value was 110%.
With `CN1CCN(C(=O)CCc2nnc3ccc(N4CCC5(CC4)OCCO5)nn23)CC1` the “percent response (signal)” value was 90.2%.
With `CC(C)CCNC(=O)CCc1nnc2ccc(N3CCC(C)CC3)nn12` the “percent response (signal)” value was 98.4%.
With `COC(=O)C(NC(=O)CCc1nnc2ccc(N3CCCCC3)nn12)C(C)C` (stereo unspecified) the “percent response (signal)” value was 107%.
In the case of `CC1CCN(c2ccc3nnc(CCC(=O)NCCCOC(C)C)n3n2)CC1`, the “percent response (signal)” value is reported as 98.1%.
For `Cc1cccc(CS(=O)(=O)c2ncc(Cl)c(C(=O)Nc3c(C)cccc3C)n2)c1`, the “percent response (signal)” value was 103%.
For `CCC(C)NC(=O)CCc1nnc2ccc(N3CCC(C)CC3)nn12` (stereo unspecified), the “percent response (signal)” value was 109%.
